Out of some 2,400 compounds screened, about 580 (24%) were called active.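 Rule for the calls: active = activity change at or above the mean plus 3 SD of buffer wells without dofetilide, per plate; inactive = the rest.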 These entries were drawn from the full list.
target: Potassium voltage-gated channel subfamily KQT member 2 (Rattus norvegicus) (UniProt O88943); experiment: KCNQ2 potentiation in CHO cells – cell-based, FluxOR thallium flux, counter-screen for hERG block protector project, confirmation (AID 1942); conditions: FluxOR thallium flux fluorescence, at 10 µM, hits give high values;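 note: normalized value minus buffer-control mean plus three SD of buffer wells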
Sequence (O88943 whole entry, looked up): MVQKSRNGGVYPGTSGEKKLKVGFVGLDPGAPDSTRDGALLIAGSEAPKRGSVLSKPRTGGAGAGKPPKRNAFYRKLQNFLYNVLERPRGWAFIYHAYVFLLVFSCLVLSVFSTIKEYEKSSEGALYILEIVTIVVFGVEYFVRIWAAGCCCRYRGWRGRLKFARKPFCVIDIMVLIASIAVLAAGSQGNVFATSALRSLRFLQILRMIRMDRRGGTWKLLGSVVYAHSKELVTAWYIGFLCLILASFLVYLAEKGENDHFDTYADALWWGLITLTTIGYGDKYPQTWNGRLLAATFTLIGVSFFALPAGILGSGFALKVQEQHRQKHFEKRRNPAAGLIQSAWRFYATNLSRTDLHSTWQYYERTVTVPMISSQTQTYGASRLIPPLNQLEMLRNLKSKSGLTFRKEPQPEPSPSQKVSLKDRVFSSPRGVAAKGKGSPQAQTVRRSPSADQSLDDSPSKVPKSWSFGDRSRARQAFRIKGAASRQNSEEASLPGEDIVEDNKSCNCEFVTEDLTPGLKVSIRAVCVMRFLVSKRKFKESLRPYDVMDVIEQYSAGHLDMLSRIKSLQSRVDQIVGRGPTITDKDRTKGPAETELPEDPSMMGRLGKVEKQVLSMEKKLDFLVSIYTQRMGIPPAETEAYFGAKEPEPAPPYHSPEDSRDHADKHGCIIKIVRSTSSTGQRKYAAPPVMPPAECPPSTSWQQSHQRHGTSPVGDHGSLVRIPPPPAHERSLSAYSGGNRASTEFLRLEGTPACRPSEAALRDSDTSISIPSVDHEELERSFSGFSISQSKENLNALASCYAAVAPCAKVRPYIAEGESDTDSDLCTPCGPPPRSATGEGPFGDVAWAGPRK

| Compound | activity change, less the hit threshold |
| --- | --- |
| Cc1csc(NC(=O)c2cc3c(s2)CCCC3)n1 | 17.9% (active) |
| COc1ccc(N(CC(=O)NCc2cccnc2)S(=O)(=O)c2ccccc2[N+](=O)[O-])c(OC)c1 | -23.8% (inactive) |
| CCc1cc2c(=O)n(CCC(C)C)c(=S)[nH]c2s1 | 54% (active) |
| COc1ccccc1N=Nc1ccc(O)c2ncccc12 | 15.6% (active) |
| COC(=O)C(C)Sc1nnc(Cc2cc(=O)[nH]c(=O)[nH]2)n1-c1cccc(OC)c1 (stereo not drawn) | -15.6% (inactive) |
| COc1ccc(C(=O)NCC(=O)OCn2nnc3ccccc3c2=O)cc1OC | -17.7% (inactive) |
| COc1cccc(C(=O)CC(=O)C(=O)Nc2ccc(C)cc2Cl)c1 | 10.8% (active) |
| CCOC(=O)c1c(-c2ccccc2)csc1NC(=S)NC | 19% (active) |
| O=C1N2CCSC2=NC1(NS(=O)(=O)c1ccccc1)C(F)(F)F (stereo not drawn) | -12% (inactive) |
| Cc1ccc(NC(=O)c2ccc3c(c2)OCO3)cc1Cl | -14.7% (inactive) |
| c1ccc(-c2ccc(-c3ccncn3)cc2)cc1 | -16.2% (inactive) |
| CC(=O)Cn1c(=O)c2c(nc3n2CCCN3Cc2ccccc2)n(C)c1=O | -11.9% (inactive) |
| COC(=O)c1ccc(NC(=S)NC(=O)c2cc(-c3ccccc3)nc3ccccc23)cc1 | 1.1% (active) |
| CN(C)CCCN=C(NO)c1ccc(Cl)cc1Cl | -14.9% (inactive) |
| Cc1noc(C)c1COc1cccc(C(=O)NCc2cccc(Cl)c2)c1 | -21.4% (inactive) |
| CCOC(=O)C(=CNc1cccc(C)n1)C(=O)OCC | -11.8% (inactive) |
| CC1(C)Cc2c(sc(NC(=O)C(=O)N3CCCC3)c2C#N)CO1 | -3.6% (inactive) |
| Cc1ccc(C(=O)NC(=S)N2CCN(c3cc(C)ccc3C)CC2)cc1 | -8.7% (inactive) |
| COC(=O)c1ccc(C(=O)NC(=S)Nc2nc3c(s2)CCCC3)cc1 | 16% (active) |
| O=C(NCc1ccccc1)C(=O)Nc1nc(C23CC4CC(CC(C4)C2)C3)cs1 | -21.1% (inactive) |
| COc1cccc(-c2cc(C(F)(F)F)nc(N3CCCCC3)n2)c1 | -10.8% (inactive) |
| CCC(NS(=O)(=O)c1cn(C)nc1C)c1ccccc1 (stereo not drawn) | -7.9% (inactive) |
| CCc1nnc(NC(=O)CSc2nc(-c3ccccc3)cc(-c3ccc(OC)cc3)c2C#N)s1 | -24.2% (inactive) |
| CCOC(=O)C1=NN(C(=O)c2ccccc2)C(O)(c2ccc(C)cc2)C1 (stereo not drawn) | 2.6% (active) |
| CC1(C)Cc2c(ccc3ccccc23)C2=C(C(=O)N3CCCC3)C(=O)C(=O)N21 | -11.1% (inactive) |

| Compound | activity change, less the hit threshold |
| --- | --- |
| O=C(Nc1nc(-c2ccccc2)c(-c2ccccc2)o1)c1ccc(F)cc1 | 9% (active) |
| CCc1ccc(/C=C/C(=O)c2cc(Br)ccc(=O)c2O)cc1 | -8.6% (inactive) |
| Cc1ccccc1NC1=C/C(=N\S(=O)(=O)c2ccc(C(=O)O)cc2)c2ccccc2C1=O | 10% (active) |
| Cc1ccc(N=Cc2cc(Br)cc(Cl)c2O)cc1 | 5.8% (active) |
| CC1CCC(N2CCN(C(=O)c3ccccc3F)CC2)CC1 (stereo not drawn) | -9.6% (inactive) |
| CC1CCN(c2ccccc2NC(=S)NC(=O)c2ccco2)CC1 | -14.3% (inactive) |
| COc1cccc(C=Nc2cc(C)cc(C)c2)c1O | 10% (active) |
| O=C(CCSc1ccc(Br)cc1)c1ccc(O)cc1 | -15% (inactive) |
| Cc1cc(-c2ccccc2)[nH]c(=O)c1S(=O)(=O)c1ccccc1 | -13% (inactive) |
| CSc1nc(C)c2c(n1)N(c1ccc(C(C)C)cc1)CC2 | -17.3% (inactive) |
| O=C(CN1C(=O)S/C(=C\c2cccs2)C1=O)Nc1ccc(C(=O)O)c(O)c1 | 21.5% (active) |
| O=C(NC(=S)N(CCCCO)C1CCCCC1)c1sc2ccccc2c1Cl | 26% (active) |
| O=C(CN1C(=O)CSCC1=O)Nc1ccc2c(c1)OCO2 | -7.1% (inactive) |
| O=C(NC1CCCC1)C(c1ccncc1)N(Cc1ccccc1F)C(=O)c1csnn1 (stereo not drawn) | -8.5% (inactive) |
| CC(Oc1ccc(Br)cc1Br)C(=O)Nc1cccnc1 (stereo not drawn) | -16.3% (inactive) |
| O=C(Nc1ccc(Cl)cc1Cl)c1n[nH]c(Cn2cncn2)n1 | -6% (inactive) |
| CC(=O)Oc1c(-c2ccc(Br)o2)oc2ccccc2c1=O | 99.4% (active) |
| Oc1ccc(Br)cc1-c1n[nH]c(=S)n1Cc1ccccc1 | -4.7% (inactive) |
| CC12CCC3(CO)COC(c4ccccc4O1)C2C3 (stereo not drawn) | -21.5% (inactive) |
| CC(=O)Nc1ccc(S(=O)(=O)NC2(C(F)(F)F)C(=O)Nc3c2c(=O)[nH]c(=O)n3C)cc1 (stereo not drawn) | -12.3% (inactive) |
| S=C(N/N=C/c1ccccc1Cl)Nc1cccc(Cl)c1Cl | 8.6% (active) |
| Cn1c(=O)c(-c2cc(=O)[nH][nH]2)c(O)c2ccccc21 | -13.7% (inactive) |
| Cc1cc(C)c(-c2cc(NC(=O)COC(=O)c3ccc(NC(=O)CC#N)cc3)n(-c3ccccc3)n2)cc1C | -22.1% (inactive) |
| Nc1nc(O)c(N=Nc2ccc(S(N)(=O)=O)cc2)c(=O)[nH]1 | -16.5% (inactive) |
| CC(C)(C)NC(=O)C(=O)NNC(=O)c1cccc(Br)c1 | 16.4% (active) |

| Compound | activity change, less the hit threshold |
| --- | --- |
| C=CCN(CC=C)C(=S)NC(=O)c1ccc(-c2ccccc2)cc1 | 21% (active) |
| N=C1S/C(=C\c2ccc(-c3cccc(Cl)c3)o2)C(=O)N1c1nccs1 | -9.5% (inactive) |
| C/C(=N\O)C1CC(CC(=O)O)C1(C)C (stereo not drawn) | -14.4% (inactive) |
| S=c1[nH]nc(Cc2ccc(Br)cc2)n1/N=C/c1ccc(Cl)cc1 | -13.3% (inactive) |
| Cc1cc(Cl)c(S(N)(=O)=O)cc1OCC(=O)NC1CCCCC1 | -7.9% (inactive) |
| O=C(Nc1ccccc1C(=O)O)c1ccc(NC(=O)C2CC2)cc1 | -20.5% (inactive) |
| CCOc1ccccc1C(=O)NC1CC2CCCC(C1)N2Cc1nnnn1Cc1ccco1 (stereo not drawn) | -26.4% (inactive) |
| O=S(=O)(c1ccc(F)c(F)c1)N1CCN(c2ncccn2)CC1 | -26% (inactive) |
| Cc1ccc2[nH]cc(CCNC(=O)/C=C/c3ccco3)c2c1 | -22.5% (inactive) |
| COc1ccc(C(=O)CC(=O)C(=O)Nc2ccc(C)c(Cl)c2)cc1 | -9% (inactive) |
| CC1Oc2ccccc2N(CC(=O)N2CCCCCC2)C1=O (stereo not drawn) | -17.7% (inactive) |
| Cc1nnc(N2C(=O)C(=O)/C(=C(\O)c3ccc4c(c3)CC(C)O4)C2c2ccccc2)s1 (stereo not drawn) | -7.2% (inactive) |
| C#CCN1C(=O)S/C(=C\c2ccc(-c3ccc(C(=O)O)cc3C)o2)C1=O | -20.3% (inactive) |
| O=C1c2ccccc2C(=O)N1CCc1nc(-c2ccccn2)no1 | -15.6% (inactive) |
| CC(C)OC(=O)c1c(NC(=O)c2ccco2)sc2c1CCCCC2 | -27.5% (inactive) |
| O=C(CSCc1cnn(-c2ccccc2)c1-n1cccc1)NCc1cccnc1 | -9% (inactive) |
| Cc1ccc(S(=O)(=O)N(C)C)cc1NC(=S)NC(C)CCCC(C)C (stereo not drawn) | -25.5% (inactive) |
| CCOC(=O)c1ccc(Oc2cc(C)nc(SC)n2)cc1 | 11.9% (active) |
| O=C(NC(=S)Nc1ncc(Br)cc1Br)c1ccccc1 | -0.7% (inactive) |
| Cc1ccnc(N2CCC(C(=O)Nc3ccc(Oc4ccccc4)cc3)CC2)n1 | -22% (inactive) |
| O=C(NC(=S)Nc1nc2ccc(F)cc2s1)c1ccco1 | 59.7% (active) |
| Cc1ccc(OC(=O)c2sc3ncn(C)c(=O)c3c2C)cc1 | -29.2% (inactive) |
| COc1ccc(OCC(=O)NNC(=O)C(=O)Nc2cc(OC)ccc2OC)cc1 | 15.9% (active) |

Reference: PubChem BioAssay AID1942 (Johns Hopkins Ion Channel Center, 2009)
